Glioma ERSR ind = inducers of ER stress response in human glioma cells; U87-MG GRP78 promoter luciferase reporter, 16 h; 0.02% of 420,000 active; Potency, µM, hits mostly activators; AID 602332; also: series mostly up to about 76 µM; nearly all actives have a fitted effect of over 35% in size
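Stably transfected U87-MG human glioma cells carrying a GRP78-based luminescent sensor were seeded at 1000 cells/well, pin-dosed with compounds and incubated 16 h. Luciferase reagent was then added, and end-point luminescence was read after 10 min at room temperature.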
ClpP mod = qHTS Assay for Activators of ClpP; ATP-dependent Clp protease proteolytic subunit (Bacillus subtilis (strain 168)), P80244; 1.9% of 340,000 active; Potency, µM (highest dose often 57.5 µM); purified B. subtilis ClpP, FRET peptide cleavage, 20 min; active = well fitted falling curve with a large enough effect; inconclusive = small, poorly fitted or top-dose-only effect; inactive = no such curve, though single readings can be large or run the other way; also: the source files actives as falling curves though it sought activators and does not explain the sign; nearly all actives have a fitted effect of over 65% in size
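Purified B. subtilis ClpP, 10 microg/mL final in Tris/HCl pH8 with KCl, BSA, glycerol and Tween-20, cleaved an Abz/nitrotyrosine-quenched decapeptide. Fluorescence (ex 320, em 430) was read at 0 and 20 min at room temperature. Delta was normalized to 5.8 microM ADEP and DMSO/no-enzyme controls.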
Integrin act MD = integrin-mediated muscular dystrophy alleviation activation. alpha7betagal myoblasts, beta-gal FDG fluorescence, 48 h. Potency, µM (titrated, usually from 38.3 µM), most hits filed as activators. 0.064% of 350,000 active; also: nearly all actives have a fitted effect of over 60% in size
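alpha7betagal+/- myoblasts (passage 13, 250/well) treated 48 h at 37C with compounds at 1:260 dilution of DMSO stock. Lysed, then beta-galactosidase activity read as FDG fluorescence (ex 480/em 540) after 30 min, with pre-read for autofluorescence.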
N370S GC mod = inhibits or activates N370S mutant glucocerebrosidase; P04062; N370S GC spleen homogenate, 4MU-glucoside fluorescence; Potency, µM (top dose mostly 59.4 µM), most hits filed as inhibitors; AID 2101; 0.092% of 330,000 active
CBFb-RUNX1 inh = inhibitors of human CBF-beta and RUNX1 interaction; AlphaScreen CBFb-His/RUNX1-biotin binding, biochemical; Potency, µM (highest dose often 59.8 µM), most hits filed as inhibitors; 230,000 tested, under 10 active; AID 1477
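CBF-beta (His) and RUNX1 (biotin), 30 nM each; 20 min preassociation; + compound, 15 min; + beads 50 ng each (Ni, streptavidin), 90 min; RT; AlphaScreen read.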
Apoferritin bind = candidate novel general anesthetic via apoferritin binding. 0.074% of 350,000 active. AID 485281. P02791. apoferritin/1-aminoanthracene competitive binding, fluorescence. Potency, µM (top dose mostly 77.5 µM), actives largely listed as inhibitors; also: nearly all actives have a fitted effect of over 20% in size
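Horse-spleen apoferritin (10 uM) was mixed with 50% saturated 1-aminoanthracene in PBS, exposed to compounds for 10 min at room temperature, and read for fluorescence (ex 380 nm, em 535 nm). Competitive displacement was fitted with a four-parameter Hill equation.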
Hits are given with their value; 0 = inactive; ? = inconclusive; - = no result shown; [ ] = remark or other dose. Many of the other results were omitted from the sample, so hits are more common in it than they were. Unless noted, calls follow the shape of the dose curve; as a rule, active = well fitted curve in the direction sought with a large enough effect; inconclusive = small, poorly fitted or top-dose-only effect, or another doubt; inactive = no such curve, though single readings can be large; an effect the other way counts as inactive or inconclusive.

SMILES | Glioma ERSR ind | ClpP mod | Integrin act MD | N370S GC mod | CBFb-RUNX1 inh | Apoferritin bind
CN1C(=O)CC(CC(=O)N2CCCCC2CCO)(c2cccc(F)c2)C1=O (stereo not drawn) | 0 | - | - | - | - | -
CC1(C)C(=O)OC(C(=O)c2ccccc2)C2(CCCCC2)C1=O (stereo not drawn) | 0 | 0 | 0 | 0 | 0 | 0
COC(=O)c1c(NC(=O)c2cc3nc(-c4ccc(OC)cc4)cc(C(F)(F)F)n3n2)sc2c1CCCC2 | 0 | 28.2µM | - | - | - | 0
Cc1ccccc1C(=O)NC(C)c1nnc2n1CCN(Cc1ccc(F)cc1)CC2 (stereo not drawn) | 0 | - | - | - | - | -
COc1ccc2oc(C(=O)NC(C)c3ccccn3)c(C)c2c1 (stereo not drawn) | 0 | 25.1µM | 0 | - | - | -
CCCCCCCC(=O)NNC(=O)c1ccc(F)cc1 | 0 | 0 | 0 | 0 | 0 | 0
O=C(O)CCCNC(=O)CCn1nnc2ccccc2c1=O | 0 | 0 | 11µM | 0 | 0 | 0
COc1cccc2c(=O)cc(C)n(CC(=O)Nc3ccccc3C)c12 | 0 | 13µM | 0 | 0 | 0 | 0
CCOc1ccccc1NC(=O)NNC(=O)c1ccc2ccccc2c1 | 0 | 32µM | 0 | 0 | - | 0
Cc1ccc(C)c(CN2C[C@H](Sc3nc4ccccc4[nH]3)C[C@H]2C(=O)N2CCCN(C)CC2)c1 | 0 | - | - | - | - | -
COc1ccc(-c2cc3ncc(C)n3c(Nc3ncccc3C(N)=O)n2)cc1OC | 0 | - | - | - | - | -
CN(C(=O)COc1ncnc2ccc(Br)cc12)C1CCCCC1 | 0 | 0 | 0 | - | - | -
O=C(C[n+]1cccc(I)c1)c1ccc(F)cc1 | 0 | 0 | - | - | - | -
Cc1ccc(-c2cc(C(F)F)nc(NCc3cccnc3)n2)cc1 | 0 | 14.1µM | 0 | 0 | 0 | 0
COCCCNC(=O)CSc1nc(-c2cccc(F)c2)[nH]c1-c1ccccc1 | 0 | 28µM | - | - | - | 0
CCc1ccc(-n2nc(CO)c(C(=O)NCCCc3ccccc3)n2)cc1 | 0 | 28.2µM | - | - | - | 0
Cc1ccc(S(=O)(=O)NCCCCCC(=O)Nc2ccccc2)cc1 | 0 | 28µM | 0 | 0 | 0 | 0
C=CC[n+]1cccc2cccc(O)c21 | 0 | 0 | - | - | - | -
CCCn1c(N)c(C(=O)CSc2nc(C)nc3sc(C)c(C)c23)c(=O)[nH]c1=O | 0 | 0 | 0 | 0 | - | -
Cc1ccc(CNc2nc(C)nc3sc4c(c23)CCC4)cc1 | 0 | 0 | 0 | 0 | 0 | 0
COc1cc(CN2CCC3(CCC(CNC(=O)c4ccccc4)O3)CC2)cc(OC)c1 (stereo not drawn) | 0 | - | - | - | - | -
O=C(COC(=O)c1cc2ccccc2oc1=O)Nc1ccc(F)cc1F | 0 | 0 | 4.47µM | 0 | 0 | 0
COc1ccc2[nH]c(=O)c(CN(C(C)=O)C3CCCCC3)cc2c1 | 0 | 31.6µM | 0 | 0 | 0 | 0
O=c1[nH]cnc2c1C1(CCCC1)Cc1ccccc1-2 | 0 | 13µM | 0 | 0 | 0 | 0
COCC(=O)Nc1nc2n(n1)C(c1ccccc1)CC(c1ccc(OC)cc1)N2 (stereo not drawn) | 0 | 25µM | 0[7.66 µM] | 0 | 0 | 0
SMILES | Glioma ERSR ind | ClpP mod | Integrin act MD | N370S GC mod | CBFb-RUNX1 inh | Apoferritin bind
CN(Cc1ccccc1)C(=O)c1cc2c(s1)-c1ccc(Cl)cc1SC2 | 0 | 25µM | - | - | - | 0
Cc1cccc(C)c1NC(=O)COC(=O)CCC(=O)c1cccs1 | 0 | 0 | 0 | 0 | 0 | 0
NC(N)=N/N=C/c1ccc(OCc2ccccc2Cl)cc1 | 0 | 0 | 0 | 22.4µM | 0 | ?
Cc1cc(C)n(Cc2cccc(C(=O)NCC3Cc4cccc(-c5ncccn5)c4O3)c2)n1 (stereo not drawn) | 0 | - | - | - | - | -
Cn1c(SCC2CCCO2)nnc1C1CCN(Cc2ccc(-c3cccc(Cl)c3)o2)CC1 (stereo not drawn) | 0 | - | - | - | - | -
CC(=O)c1cc(CC=C(C)C)c(O)c(CC=C(C)C)c1O | 0 | 28.2µM | 0 | 0 | 0 | 0
CN(C)S(=O)(=O)c1ccc(C(=O)Nc2nnc(Cc3ccccc3)s2)cc1 | 0 | 22µM | 0 | 0 | 0 | 0
O=C(NCc1ccco1)c1cc2ccc(O)cc2oc1=O | 0 | 0 | 0 | ? | 0 | 0
COCCNC(=O)CC(NS(=O)(=O)c1ccc(NC(C)=O)cc1)C(C)C (stereo not drawn) | 0 | 32µM | 0 | 0 | 0 | 0
CC(=O)Nc1ccn(C2COC(COC(=O)c3ccccc3)O2)c(=O)n1 (stereo not drawn) | 0 | - | - | - | - | -
Cc1ccc(-c2nnn(CC(=O)Nc3ccccc3-c3ccccc3)n2)c(-n2cnnn2)c1 | 0 | 11.2µM | 0 | 0 | 0 | 0
COc1cc2cc(C(c3nnnn3C(C)(C)C)N3CCc4ccccc43)c(=O)[nH]c2cc1OC (stereo not drawn) | 0 | 0 | 0 | 0 | 0 | 0
CC(=O)OCCNC(=O)c1cc2ccccc2oc1=O | 0 | 25µM | 0 | 0 | 0 | 0
COc1cccc(C2(CC(=O)N3CCC(c4nc5ccccc5o4)CC3)CC(=O)N(C)C2=O)c1 (stereo not drawn) | 0 | - | - | - | - | -
COCCNC(=O)[C@@H]1CSC2c3ccccc3C(=O)N21 (stereo partly drawn) | 0 | 32µM | 0 | 0 | - | 0
Cc1cc(N2CCOCC2)n2ncc(-c3ccc(Cl)cc3)c2n1 | 0 | - | 0 | 0 | 0 | 0
O=C1NC(c2ccc3c(c2)OCO3)Nc2ccccc21 (stereo not drawn) | 0 | 31.6µM | 0 | 0 | 0 | 0
Nc1c(Cl)cc(/C=C2\C=Cc3ccccc32)cc1Cl | 0 | 0 | - | - | - | -
Nc1ccc(-c2nc3ccccc3s2)cn1 | 0 | - | 0 | ? | - | 0
Cc1cc(C(F)(F)F)c2c(C)nn(CCc3nn[nH]n3)c2n1 | 0 | 18µM | 0 | 0 | 0 | 0
CCCC(=O)OCCNC(=O)c1cc2ccccc2oc1=O | 0 | 18µM | 0 | 0 | 0 | 0
NC(=O)C1CCN(C(=O)Cn2c(-c3cccs3)cc3ccccc32)CC1 | 0 | 32µM | - | - | - | 0
c1ccc(-c2csc(-c3nc4ccccc4[nH]3)n2)cc1 | 0 | - | - | 0 | 0 | -
O=S1(=O)N(Cc2ccccc2F)CCCN1Cc1c(F)cccc1Cl | 0 | 32µM | 0 | 0 | - | 0
O=C(Nc1ccc2c(c1)nc1n2CCN(Cc2ccccc2)C1)NC1CCCCC1 | 0 | 28µM | 0 | 0 | 0 | 0
CCc1ccc(S(=O)(=O)c2n[nH]n3c2nc(=O)c2ccccc23)cc1 | 0 | 31.6µM | 0 | 0 | 0 | 0
Cc1cc(NC(=O)CCS(=O)(=O)c2ccc3c(c2)NC(=O)C(C)S3)ccc1Br (stereo not drawn) | 0 | 0 | 0 | 8.91µM | - | 0
O=C(Cn1c(-c2cccs2)cc2ccccc21)N1CCN(c2ccc(Cl)cc2)CC1 | 0 | 10µM | - | - | - | 0
CCOc1ccc(-c2cc(NC(=O)c3ccc(C)cc3)c(C(=O)OC)s2)cc1 | 0 | ? | - | - | - | 0
Cn1c(C(=O)NCc2ccccc2)cc2oc3ccccc3c21 | 0 | 25µM | 0 | 0 | 0 | 0

Compound activity deposited in PubChem by National Center for Advancing Translational Sciences (NCATS).
